Results filed as inconclusive are left out. The source made the active and inactive calls. Calls follow the shape of the full dose curve. Positions of bridges follow the written chain, without caps; N, C: chain ends. Non-standard residues stand in square brackets, D forms with d. Residues, ends and D or L forms follow the SMILES beside them. *: point of attachment. X2 = CC[C@H](C)CCCCC(=O)*; Dab = NCC[C@H](N)C(=O)O
Assay: qHTS assay to identify small molecule antagonists of the estrogen receptor alpha (ER-alpha) signaling pathway - cell viability counter screen (AID 743074);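 also: HEK293 cells carrying ER-alpha-UAS-bla reporter stimulated with 17beta-estradiol; nearly all actives have a fitted effect of over 45% in size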
Conditions: ERalpha-bla HEK293 viability, CellTiter-Glo luminescence, 18 h; series mostly up to 69.4 µM; activity, negative = cytotoxicity: at the top concentration
% is scaled to controls: 0 for no effect and ±100 for the full control effect.

Row | SMILES | activity, negative = cytotoxicity | Potency
1 | O=C(O)c1cccc(/C=C2/C[C@@H]3[C@@H](/C=C/[C@@H](O)C4CCCCC4)[C@H](O)C[C@@H]3O2)c1 | -7.86% (inactive) | –
2 | CC1(C)S[C@@H]2[C@H](NC(=O)[C@H](N)c3ccccc3)C(=O)N2[C@H]1C(=O)OCOC(=O)[C@@H]1N2C(=O)C[C@H]2S(=O)(=O)C1(C)C | -7.05% (inactive) | –
3 | NCCC(=O)[N-][C@@H](Cc1cnc[nH]1)C(=O)O.[Zn] | 6.58% (inactive) | –
4 | CNc1cc(OC)c(C(=O)N[C@H]2CCN(Cc3ccccc3)[C@H]2C)cc1Cl | -13.1% (inactive) | –
5 | C#CCOc1ccc2c(C)cc(=O)oc2c1 | -12.2% (inactive) | –
6 | OC[C@H]1O[C@@H](n2cnc3c2NC=NC[C@H]3O)C[C@@H]1O | -8.25% (inactive) | –
7 | CCCC(=O)Nc1c(I)cc(I)c(CC(CC)C(=O)O)c1I (stereo not given) | 28.8% (inactive) | –
8 | O=P(O)(O)OC(CO)CO | 8.62% (inactive) | –
9 | CCCCCCCCCCCCCCCC(=O)O[C@@H]1[C@@H](O)[C@@H](O)[C@@H]([C@H](NC(=O)[C@@H]2C[C@@H](CCC)CN2C)[C@H](C)Cl)O[C@@H]1SC | -19.1% (inactive) | –
10 | CC(=O)O[C@H]1C[C@@]2(C)[C@@H](C[C@@H](O)[C@H]3[C@@]4(C)CC[C@@H](O)[C@@H](C)[C@@H]4CC[C@@]32C)/C1=C(\CCC=C(C)C)C(=O)O | 18.5% (inactive) | –
11 | CC1=C[C@H](O)CC(C)(C)[C@H]1/C=C/C(C)=C/C=C/C(C)=C/C=C/C=C(C)/C=C/C=C(C)/C=C/C1=C(C)C[C@@H](O)CC1(C)C | 4.32% (inactive) | –
12 | C[C@H](CSC(=O)c1ccccc1)C(=O)N1C[C@@H](Sc2ccccc2)C[C@H]1C(=O)O | 14.1% (inactive) | –
13 | O=S(O)CNc1ccc(S(=O)(=O)c2ccc(NCS(=O)O)cc2)cc1 | 8.02% (inactive) | –
14 | CC(=O)O[C@H]1C[C@@H]2CC[C@@H]3[C@H](CC[C@@]4(C)[C@H]3C[C@H](N3CC[N+](C)(C)CC3)[C@@H]4OC(C)=O)[C@@]2(C)C[C@@H]1N1CC[N+](C)(C)CC1 | 7.28% (inactive) | –
15 | O=C1O[C@H]2[C@H](O)[C@@H]1OC(O)[C@H]2O (stereo not given in full) | 10.1% (inactive) | –
16 | CC(=O)Nc1ccc(NC(=S)NC(=O)c2ccc(C(C)(C)C)cc2)cc1 | 3.55% (inactive) | –
17 | CCSc1ccc2c(c1)N(CCCN1CCN(C)CC1)c1ccccc1S2 | -22.6% [at 32.6 µM] (inactive) | –
18 | CC[C@H]1OC(=O)[C@H](C)[C@@H](O[C@H]2C[C@@](C)(OC)[C@@H](O)[C@H](C)O2)[C@H](C)[C@@H](O[C@@H]2O[C@H](C)C[C@H](N(C)C)[C@H]2O)[C@](C)(O)C[C@@H](C)[C@@H]2N[C@@H](COCCOC)O[C@@H]([C@H]2C)[C@]1(C)O | 15.8% (inactive) | –
19 | Cn1c(=O)c2c(ncn2CCOC(=O)C(C)(C)Oc2ccc(Cl)cc2)n(C)c1=O | -21.7% (inactive) | –
20 | O=C(O)c1ccc(OCCn2ccnc2)cc1 | -2.21% (inactive) | –
21 | CC1=C(/C=C/C(C)=C/C=C/C(C)=C/C=C/C=C(C)/C=C/C=C(C)/C=C/C2=C(C)C[C@@H](O)CC2(C)C)C(C)(C)C[C@H](O)C1 | -13.3% (inactive) | –
22 | CO[C@@H]1[C@@H](O[C@@H]2O[C@H](C)[C@@H](O[C@H]3C[C@@](C)(O)[C@@H](OC(=O)CC(C)C)[C@H](C)O3)[C@H](N(C)C)[C@H]2O)[C@@H](CC=O)C[C@@H](C)[C@@H](O)/C=C/C=C/C[C@@H](C)OC(=O)C[C@H]1O | -14.9% (inactive) | –
23 | CCN(CC)CCOc1ccc2nc(N(C)C)sc2c1 | -24.6% (inactive) | –
24 | COc1cc([C@@H]2c3cc4c(cc3C(O[C@@H]3O[C@@H]5COC(c6cccs6)O[C@H]5[C@H](O)[C@H]3O)C3COC(=O)[C@@H]32)OCO4)cc(OC)c1O (stereo not given in full) | 4.77% (inactive) | –
25 | COCC1=C(C(=O)OC(C)OC(=O)OC(C)C)N2C(=O)[C@@H](NC(=O)/C(=N\OC)c3csc(N)n3)[C@H]2SC1 (stereo not given in full) | – | inactive
26 | Cc1cccc(C)c1Nc1ncccc1C(=O)O | -20.3% (inactive) | –
27 | CC1=C(/C=C/C(C)=C/C=C/C(C)=C/C=C/C=C(C)/C=C/C=C(C)/C=C/C2=C(C)C(=O)CCC2(C)C)C(C)(C)CCC1=O | -12.7% (inactive) | –
28 | CCC(=O)O[C@]1(C(=O)CCl)[C@@H](C)C[C@H]2[C@@H]3C[C@H](F)C4=CC(=O)C=C[C@]4(C)[C@@]3(F)[C@@H](O)C[C@@]21C | -3.79% (inactive) | –
29 | O=C1C(=O)c2ncccc2-c2cccnc21 | -27.7% (inactive) | –
30 | CC[C@H](C)CCCCC(=O)N[C@@H](CCN)C(=O)N[C@H](C(=O)N[C@@H](CCN)C(=O)N[C@H]1CCNC(=O)[C@H]([C@@H](C)O)NC(=O)[C@H](CCN)NC(=O)[C@H](CCN)NC(=O)[C@H](CC(C)C)NC(=O)[C@@H](CC(C)C)NC(=O)[C@H](CCN)NC1=O)[C@@H](C)O (X2-[Dab]T[Dab][Dab][Dab][dL]L[Dab][Dab]T; lactam 4-C) | -23.3% (inactive) | –

— PubChem BioAssay (Tox21)
